Many of the other results were omitted from the sample, so hits are more common in it than they were.
Pf Dd2 inh: Plasmodium falciparum Dd2 growth inhibition | P. falciparum Dd2 growth, SYBR Green, 72 h | Potency, µM (series often up to 28.9 µM), for inactives: at the top dose activity, negative = inhibition, actives largely listed as inhibitors | 120,000 tested, 4.3% active; active = well fitted inhibition curve with a large enough effect;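 note: plate controls were DMSO vehicle for no effect and reference drug for full effect; nearly all actives have a fitted effect of over 65% in size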
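Infected erythrocytes (Dd2, 0.3% parasitemia, 2.5% hematocrit final) are added to compound in RPMI-1640/Albumax II medium, grown 72 h at 37C in low oxygen, then lysed with saponin/Triton-X containing SYBR Green and read by fluorescence.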
Starred values were filed as active, the others as inactive; i = inactive; [ ] = remark or other dose. Potency is the fitted concentration of half-maximal effect.

SMILES | Pf Dd2 inh
O=C(CO)N1CCCC(N2CCN(c3cccc(C(F)(F)F)c3)CC2)C1 (centres undefined) | -1%
COc1ccc(S(=O)(=O)N2C[C@@H]3C[C@H](C2)c2ccc(-c4cccc(C(F)(F)F)c4)c(=O)n2C3)cc1 | -13%
Cn1nc(C(=O)N2CCCCCCNC(=O)[C@@H]3CCCC[C@@H]32)c2ccccc21 | 2.2µM*
COCC(=O)N1CCCC(C(=O)NCc2ccc3nsnc3c2)C1 (centres undefined) | 0%
O=S(=O)(Cc1ccccc1)NC[C@H]1Cn2c(-c3ccc(F)cc3)cnc2CO1 | i
CC(C)c1noc(CC2CCN(C(=O)c3ccc(N(C)C)cc3)CC2)n1 | 0%
COc1ccc(NC(=O)c2cc(C3CC3)nc3c2c(C)nn3-c2ccccc2)cc1OC | 13%
CCc1c(C)nn(CC(=O)N2CC[C@@](O)(CCOC)[C@H](C)C2)c1C | -3%
Cc1ccccc1N1Cc2c(NCCOc3ccccc3)ncnc2N(C)CC1=O | i
O=C1Nc2c(c(=O)[nH]c(=O)n2-c2ccc(F)cc2)C1(NS(=O)(=O)c1ccc(Cl)cc1)C(F)(F)F (centres undefined) | 37%
Cc1ccc(-n2ncc(C(=O)NCCCN3CCCCC3)c2C2CCN(C(=O)OC(C)(C)C)CC2)cc1 | 10µM*
Cc1ccc(N(CC(O)Cn2c3ccccc3c3ccccc32)S(=O)(=O)c2ccc(F)cc2)cc1 (centres undefined) | 13µM*
O=C1NC2(CCN(C(=O)c3ccccc3)CC2)COc2ccccc21 | i
COc1nnc(-c2ccc(N3CCCCC3)c(NC(=O)c3ccc(C)cc3)c2)c2ccccc12 | -8%
Clc1ccc(CNc2ncnc3onc(-c4ccc(Cl)cc4)c23)cc1 | i
Cc1cc(C)cc(NC(=O)CSc2nc(-c3cccc(Cl)c3)nc3c2Cc2c(CO)cnc(C)c2O3)c1 | -26%
Cc1nc(N2CCN(C(=O)Cc3cccs3)CC2)cc(C(F)(F)F)n1 | i
CCn1ccc(C(=O)N2CCC(CCOC)(NS(C)(=O)=O)CC2)n1 | 25%
Cc1ccc(C2C=C(c3ccccc3)Nc3nc(NS(C)(=O)=O)nn32)cc1 (centres undefined) | 107%[5.79 µM]
CN1CCC(Oc2ccc(NC(=O)C3(c4ccccc4)CC3)cn2)CC1 | i
COC1CCC12CCN(C(=O)c1cnccc1C)CC2 (centres undefined) | 15%
COc1ccc(-c2nc3c(c(SC)n2)Cc2c(CO)cnc(C)c2O3)cc1 | -9%
COc1ccc(Nc2c(-c3cc(Br)ccc3O)nc3ncccn23)cc1OC | 1.3µM*
O=C(Nc1cc(F)cc(F)c1)N1CCCC2(C1)Nc1cccnc1NC2=NC1CCCC1 (centres undefined) | -16%[5.79 µM]
Cn1c(CO[C@H]2CN(Cc3ccc(C#N)cc3)C[C@H]2F)nc2ccccc21 | i
SMILES | Pf Dd2 inh
Cc1ccc(C2Cn3nnc(-c4noc(-c5cccc(N(C)C)c5)n4)c3CO2)cc1 (centres undefined) | -9%
CNC(=O)[C@@H]1CN(C(=O)c2ccoc2)C[C@H]1CO | -2%
CC(=O)Nc1ccc(OCC(=O)N2CCN(c3ccc(Cl)cc3)CC2)nc1 | 23%
Cc1nc([C@H]2CCN(CC(C)C)C[C@H]2NC(=O)C2CCOCC2)n[nH]1 | 33%
COc1cccc(NC(=O)C2CCCN(Cc3cccnc3)CCC(=O)NCC2)c1 (centres undefined) | -20%
Cc1cccc(C)c1NC(=O)CN1C(=O)C(c2ccccc2)=NC12CCCCC2 | i
CCOc1ccc(NC(=O)Cn2nc(Cc3ccncc3)c3ccccc3c2=O)cc1 | -8%
CCOCCn1c(=O)[nH]c2cc(C(=O)N(C)Cc3cnn(C)c3)ccc21 | -9%
COC(=O)c1c(C)sc(-c2c(-c3ccc4c(c3)OCCO4)[nH]c3c2c(=O)n(C)c(=O)n3C)c1O | -7%
COc1ccc(NC(=O)Cn2cc(C(=O)c3ccccc3)c(=O)c3cc(OC)ccc32)c(OC)c1 | 3%
CN(C)C[C@@H]1CN(Cc2ccncc2)C[C@H]1N | 8%
Cc1ccc(-n2nc(C)c([C@@H]3C=C[C@@H](NC(=O)CC(C)(C)CC(=O)O)C3)c2C)cc1Cl | i
CCn1ncc(N2CCC(NC(=O)c3ccc(OC)c(F)c3)CC2)cc1=O | -23%
COc1cccc(C(=O)N2CCC(N3C[C@H](O)C[C@H]3C(=O)N3CCc4ccccc43)CC2)c1 | 2.5µM*
O=C(N[C@@H]1CCN(C(=O)Cc2noc3ccccc23)C[C@H]1O)c1cccnc1 | -13%
Cc1ccccc1CNC(=O)C1CCC(=O)N(CCCc2ccccc2)C1 (centres undefined) | -18%
COCCC1(NC(=O)C2CC2)CCN(S(=O)(=O)c2ccccc2)CC1 | -19%
CCCNC(=O)NC[C@@H]1C=C(C)[C@H](Cc2nc3ncccc3[nH]2)C[C@H]1C(C)C | i
Cn1ccc2ccc(C(=O)N3CCN(CCOc4ccccc4)CC3)cc21 | -2%
CC(C)c1noc(CC2CCN(C(=O)c3ccc(F)cc3)CC2)n1 | 17%
CCN(Cc1nccn1C)C(=O)c1cc(-c2cnc(N)nc2)nc2c(C)cccc12 | -20%
COc1cc2c(cc1OC)C(CNC(=O)c1cccs1)N(C(=O)Nc1ccc(C)cc1)CC2 (centres undefined) | -3%
CC(C)[C@@H]1CN(C(=O)c2scc3c2CCCC3)C[C@H]1NS(C)(=O)=O | -7%
CCN(CC)Cc1nc(C2(O)CCN(Cc3ccccc3)CC2)cs1 | -16%[44.1 µM]
Cc1ccc(CC(=O)NC(C)C(=O)N2CCN(c3ccccn3)CC2)cc1 (centres undefined) | i
SMILES | Pf Dd2 inh
CC(=O)N1c2ccc(S(=O)(=O)NCC3CCC(C(=O)Nc4ccc(C)c(C)c4)CC3)cc2CC1C (centres undefined) | -20%
COc1ccc(OC)c(CCNC(=O)c2csc3c2CCCCC3)c1 | 5%
CCCNC(=O)N1CCC(O)(c2csc(CN3CCN(C)CC3)n2)CC1 | i
Cc1ccc2c(=O)cc(C(=O)Nc3sc4c(c3C(=O)NCc3ccco3)CCC4)oc2c1C | 38%
Cc1cc(CN2CCC3(C2)C(=O)N(c2ccccc2)c2ccccc23)no1 (centres undefined) | -18%
Cc1cccc(CN2CCN(Cc3nc(-c4ccco4)oc3C)C(C)C2=O)c1 (centres undefined) | 13µM*
COc1cc2c(cc1OC)C(COc1ccc3c(C)cc(=O)oc3c1)N(C(=O)c1ccc(C)cc1)CC2 (centres undefined) | 11µM*
CCCCCCNC(=O)Cc1csc2nc(C)c(-c3cc(C)n(-c4cccc(C)c4)n3)c(=O)n12 | 2µM*
Cc1nc(C(C)C)sc1C(=O)N1CCCC(OCc2ccccn2)C1 (centres undefined) | -1%
C#CCNC(=O)C1CCN(C(=O)C2CN(c3ccc(OC)cc3)C(=O)N2)C1 (centres undefined) | -11%
Cc1cccc(Oc2coc3cc(OCC(=O)NC4CCCCC4)ccc3c2=O)c1 | 10µM*
Cc1ccccc1CNC(=O)C1CCN(C(=O)N2CC3CC(C2)[C@H]2CCCC(=O)N2C3)CC1 (some centres undefined) | i
COCCNc1cc(-c2cncc(C(=O)N3CCOCC3)n2)c2cc[nH]c2n1 | -12%
Cn1ccnc1CN1C[C@@H](C(=O)O)C[C@@H](C(=O)NCc2ccncc2)C1 | -4%
CCCCNC(=O)CN1C(=O)COc2ccc(S(=O)(=O)N3CCCC3)cc21 | 32%
COc1ccccc1-c1cc(-c2ccc(=O)[nH]c2)c2cncn2c1 | 15%[44.1 µM]
Cc1cnc(CC2CCN(C(=O)N(C)C)C2)n1CC1CC1 (centres undefined) | -3%
CC(C)N1C(=O)C2(CCCCC2)C1C(=O)N1CCN(c2ccccc2F)CC1 (centres undefined) | -29%
CC(=O)N1CC2(CCCN(CC3CCCCC3)C2)Cc2ccccc21 (centres undefined) | 10µM*
N#Cc1cccc(CN2Cc3[nH]cnc3C[C@H]2C(=O)NCc2ccco2)c1 | -6%[44.1 µM]
COc1ccc(C(=O)NC2CCN(c3cnn(CC4CC4)c(=O)c3)CC2)c(OC)c1 | 7.9µM*
CN1CCN(C(CN)C2CCCCC2)CC1 (centres undefined) | 28µM*

Bioassay records deposited in PubChem by National Center for Advancing Translational Sciences (NCATS).
